The values that follow come from PubChem BioAssay (NCATS).

For experiment [1] the following is noted: Ebola virus entry assay, green fluorescence channel.
The conditions of experiment [2]: Ebola virus entry assay, blue channel fluorescence.
The conditions of experiment [3]: Ebola virus entry assay, ratio channel.
For experiment [4] the following is noted: Ebola virus entry assay, reporter ratio channel; Channel type: primary.

Unmarked numbers belong to inactive results. For part of these data: Measured potencies and affinities stand elsewhere. Calls of active or inactive are those of the source. No rule for the calls is given here.
For efficacy in this document: 0% is about no effect.

`COc1cccc(N(C)C(=S)Oc2ccc3c(c2)CCCC3)n1`: the efficacy in experiment [1] is 84.1%. Also, the AC50 (commonly the concentration giving half of the maximal activity seen) in experiment [2] is 17.8 µM (active); in experiment [3], 28.2 µM (active); in experiment [4] it was 28.2 µM (active).

`c1ccc(OCc2ccc(CCCN3CCOCC3)cc2)cc1`: the efficacy in experiment [1] is 89.3%. The AC50 in experiment [2] was 22.4 µM (active); in experiment [3], 20 µM (active); in experiment [4], 20 µM (active).

For the compound `Cc1cc(O)c(C(C)C)cc1Cl`, in experiment [1], the efficacy was -25.5%. Also, in experiment [2], the AC50 is 35.5 µM (active). The result in experiment [3] and in experiment [4] was inactive.

For `O=C(Nc1ccc(Cl)cc1)Nc1ccc(Cl)c(C(F)(F)F)c1`, the efficacy in experiment [1] was -174%. Also, the AC50 in experiment [2] is 28.2 µM (active); in experiment [3], 8.91 µM (active); in experiment [4] it was 8.91 µM (active).

With `CN(C)CC/C=C1\c2ccccc2Sc2ccc(Cl)cc21`, the efficacy in experiment [1] is -98.3%. Further, the AC50 in experiment [2], in experiment [3] and in experiment [4] was 3.16 µM (active) throughout.

For the compound `CC(Cc1ccccc1)NCc1ccccc1Cl` (stereo not drawn), the efficacy in experiment [1] is -110%. Besides, the AC50 in experiment [2], in experiment [3] and in experiment [4] was 14.1 µM (active) throughout.

On to `Oc1c(Cl)cc(Cl)c2cccnc12`, for which, in experiment [1], the efficacy is 73.4%. Besides, the AC50 in experiment [2] and in experiment [4] was 39.8 µM (active) throughout. For the same compound, in experiment [3], the outcome was inactive.

With `CCOC(=O)Cn1cccc1-c1nc(-c2ccc(OC)cc2)c(-c2ccc(OC)cc2)s1`, the efficacy in experiment [1] is 34.5%. In addition, the AC50 in experiment [2], in experiment [3] and in experiment [4] was 0.708 µM (active) in each case.

For the compound `C[C@]1(Cn2ccnn2)[C@H](C(=O)O)N2C(=O)C[C@H]2S1(=O)=O`, the efficacy in experiment [1] is -31%. Also, the results for the AC50 in experiment [2], in experiment [3] and in experiment [4] were 0.282 µM (active), 0.316 µM (active) and 0.316 µM (active), respectively.

For the compound `CC(C)C[C@@H]1[C@H](c2ccccc2)OC(=O)N1CCCN1CCCCCC1`, the efficacy in experiment [1] was 64.2%. The AC50 in experiment [2] was 12.6 µM (active); in experiment [3], 8.91 µM (active); in experiment [4], 8.91 µM (active).

With `CC(=O)c1ccc2c(c1)N(CCCN1CCC(CCO)CC1)c1ccccc1S2`, the efficacy in experiment [1] was 62.5%. Further, the AC50 in experiment [2] was 3.16 µM (active); in experiment [3], 2.82 µM (active); in experiment [4] it was 2.82 µM (active).

With `O=C(NC1CCN(CCc2c[nH]c3ccccc23)CC1)c1ccccc1`, in experiment [1], the efficacy was 90.8%. For the same compound, the AC50 in experiment [2] is 25.1 µM (active); in experiment [3] it was 35.5 µM (active); in experiment [4] it was 35.5 µM (active).

`CCC(=O)OC1(c2ccccc2)CCN(C)CC1`: the efficacy in experiment [1] was 69.7%. The AC50 in experiment [2] and in experiment [4] was 31.6 µM (active) in each case. The outcome in experiment [3] was inactive.

`CN1CCN(C2Cc3ccccc3Sc3ccc(Cl)cc32)CC1` (stereo not drawn): in experiment [1], the efficacy was 95.7%. For the same compound, the AC50 in experiment [2], in experiment [3] and in experiment [4] was 5.01 µM (active) each time.

On to `c1ccc(CN(CC2=NCCN2)c2ccccc2)cc1`, for which the efficacy in experiment [1] is 60.7%. Moreover, the AC50 in experiment [2] and in experiment [4] was 39.8 µM (active) each time. Further, the outcome in experiment [3] was inactive.

Take `CN1[C@@H]2CC[C@H]1CC(OC(=O)c1cc(Cl)cc(Cl)c1)C2` (stereo partly drawn): the efficacy in experiment [1] was 82.4%. Moreover, the results for the AC50 in experiment [2], in experiment [3] and in experiment [4] were 25.1 µM (active), 28.2 µM (active) and 28.2 µM (active), respectively.

For the compound `CC(C)(C)C(=O)OCOC(=O)C1N2C(=O)CC2S(=O)(=O)C1(C)C` (stereo not drawn), the efficacy in experiment [1] is 65.1%. Besides, the concentration at half-maximal activity (AC50) was 3.98 µM (active) in experiment [2], 3.16 µM (active) in experiment [3] and 3.16 µM (active) in experiment [4].

For `COc1cc(C(=O)OCCCN2CCCN(CCCOC(=O)c3cc(OC)c(OC)c(OC)c3)CC2)cc(OC)c1OC`, in experiment [1], the efficacy was 89.6%. For the same compound, the AC50 is 17.8 µM (active) in experiment [2], 12.6 µM (active) in experiment [3] and 12.6 µM (active) in experiment [4].

In the case of `CCN(CC)CCNc1ccc(CO)c2sc3ccccc3c(=O)c12`, the efficacy in experiment [1] is 47.9%. Moreover, the AC50 in experiment [2] is 17.8 µM (active); in experiment [3], 14.1 µM (active); in experiment [4], 14.1 µM (active).

As to `CC(C(O)c1ccccc1)N(C)CCOC(c1ccccc1)c1ccccc1` (stereo not drawn), in experiment [1], the efficacy is 65%. Further, the AC50 was 3.16 µM (active) in experiment [2], 2.82 µM (active) in experiment [3] and 2.82 µM (active) in experiment [4].

In the case of `CC(=O)SC[C@@H](Cc1ccccc1)C(=O)NCC(=O)OCc1ccccc1`, in experiment [1], the efficacy was 58%. In addition, the AC50 in experiment [2], in experiment [3] and in experiment [4] was 28.2 µM (active) each time.

For `CCO[C@@H]1O[C@H](C(COCc2ccccc2)OCc2ccccc2)[C@H](OCc2ccccc2)[C@H]1O` (stereo partly drawn), the efficacy in experiment [1] was 70%. The AC50 in experiment [2] is 31.6 µM (active); in experiment [3] it was 15.8 µM (active); in experiment [4], 15.8 µM (active).

On to `CCc1ccc(C(=O)C(C)CN2CCCCC2)cc1` (stereo not drawn), for which the efficacy in experiment [1] was 36.6%. Moreover, the figures for the AC50 in experiment [2] and in experiment [4] were 39.8 µM (active) and 28.2 µM (active), respectively. In experiment [3], the result was inactive.

For `NC1(c2ccc(-c3nc4ccn5c(=O)[nH]nc5c4cc3-c3ccccc3)cc2)CCC1`, the efficacy in experiment [1] was 104%. For the same compound, the AC50 was 2.82 µM (active) in experiment [2], 2.51 µM (active) in experiment [3] and 2.51 µM (active) in experiment [4].

With `O=C(N[C@@H]1N=C(c2ccccc2F)c2cccc3c2N(CC3)C1=O)c1cc2ccccc2[nH]1`, the efficacy in experiment [1] was -148%. The AC50 was 25.1 µM (active) in experiment [2], 15.8 µM (active) in experiment [3] and 15.8 µM (active) in experiment [4].

`c1ccc2c(c1)CCc1ccccc1N2`: in experiment [1], the efficacy was -29.2%. Further, in experiment [2], the AC50 is 17.8 µM (active). Also, the outcome in experiment [3] and in experiment [4] was inactive.

For the compound `CCN(CC)CCOC(=O)C(c1ccccc1)c1ccccc1`, the efficacy in experiment [1] was 39%. Moreover, the AC50 was 20 µM (active) in experiment [2] and 39.8 µM (active) in experiment [4]. Moreover, the result in experiment [3] was inactive.
